Results filed as inconclusive are left out. Activity calls are given as the source filed them. Calls come from the whole dose curve; as a rule, active = well fitted curve in the direction sought with a large enough effect; inconclusive = small, poorly fitted or top-dose-only effect, or another doubt; inactive = no such curve, though single readings can be large; an effect the other way counts as inactive or inconclusive.
Columns and labels:
[1] = HPAF-II 18hr Apoptosis Induction qHTS against the NCATS CANVASS Library (AID 1347360)
Outline: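 Apoptosis was scored as caspase-3/7 activity in HPAF-II pancreatic cancer cells treated 18 hours with an 11-point concentration series.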

[2] = HEK293 12hr Apoptosis Induction qHTS against the NCATS CANVASS Library (AID 1347361)
Outline: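 Apoptosis in HEK293 was scored as caspase-3/7 luminescence following 12 h treatment with a compound concentration series in qHTS format.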

[3] = target: Luciferin 4-monooxygenase (Photinus pyralis) (UniProt P08659); assay: Firefly luciferase counterscreen qHTS: Assay Interference Panel against the NCATS CANVASS Library (AID 1347363); note: series mostly up to about 57 µM
Luciferin 4-monooxygenase (Photinus pyralis), sequence (P08659 whole entry, looked up): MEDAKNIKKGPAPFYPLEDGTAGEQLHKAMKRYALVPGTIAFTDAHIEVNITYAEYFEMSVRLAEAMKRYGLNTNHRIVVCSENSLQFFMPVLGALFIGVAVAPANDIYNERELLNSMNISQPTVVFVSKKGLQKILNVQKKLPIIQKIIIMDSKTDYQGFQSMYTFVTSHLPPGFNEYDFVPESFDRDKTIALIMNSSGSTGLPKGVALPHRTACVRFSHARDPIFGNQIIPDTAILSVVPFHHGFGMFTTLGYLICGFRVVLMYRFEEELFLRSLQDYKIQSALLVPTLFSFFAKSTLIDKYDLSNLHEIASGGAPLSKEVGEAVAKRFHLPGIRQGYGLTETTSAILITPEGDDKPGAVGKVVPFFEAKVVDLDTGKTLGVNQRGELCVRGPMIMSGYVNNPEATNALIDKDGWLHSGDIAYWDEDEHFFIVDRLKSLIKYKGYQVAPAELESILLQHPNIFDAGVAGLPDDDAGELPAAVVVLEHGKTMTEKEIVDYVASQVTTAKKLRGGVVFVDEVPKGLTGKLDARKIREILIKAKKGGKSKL
Outline: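 Purified P. pyralis luciferase (0.04 ug/mL, 4x reagent) added to Tris-acetate buffer with 0.013 mM D-luciferin, 0.013 mM ATP and 13.3 mM Mg-acetate; compounds preincubated 15 min, then luminescence read after 5 min, RT.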

[4] = KB-8-5-11 Cancer Cell Toxicity qHTS against the NCATS CANVASS Library (AID 1347364); note: series mostly up to about 46 µM; nearly all actives have a fitted effect of over 75% in size
Outline: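 CellTiter-Glo luminescence after 72 h exposure; 500 KB-8-5-11 cells/well, DMEM/10% FBS, 37C, 5% CO2; compounds in 11-pt qHTS. Follow-up confirmation included medium with 1uM tariquidar.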

[5] = SDT Cancer Cell Toxicity qHTS against the NCATS CANVASS Library (AID 1347365);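 note: SDT canine glioma cells 500 per well in 1536 well plates; series mostly up to about 46 µM; nearly all actives have a fitted effect of over 60% in size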
Outline: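 Luminescent ATP read-out (CellTiterGlo) after 72 hr compound exposure of dog glioma SDT cells, 500 per well. Eleven-point titrations; bortezomib titration run alongside as control.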

[6] = KB-3-1 Cancer Cell Toxicity qHTS against the NCATS CANVASS Library (AID 1347366); details: outcome: dose series up to 46.1 µM; note: nearly all actives have a fitted effect of over 75% in size
Outline: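 Seed KB-3-1 cells at 500/well in DMEM with 10% FBS, add compounds, incubate 72 hr at 37C and 5% CO2, then add CellTiter-Glo and read luminescence after 10 minutes.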

[7] = qHTS for ATAD5 Agonist screened against the NCATS CANVASS Library (AID 1347367);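 note: luciferase reporter driven by ATAD5 which rises upon DNA damage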
Outline: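 Step one plated reporter cells and let them acclimate 5hr. Step two pinned compounds with MMS as positive and 0.46% DMSO as negative control. After 16hr incubation, fluorescence viability then luminescence were read.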

[8] = G06 Cancer Cell Toxicity qHTS against the NCATS CANVASS Library (AID 1347368); note: series mostly up to about 46 µM; nearly all actives have a fitted effect of over 60% in size
Outline: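 ATP luminescence (CellTiterGlo) readout of cytotoxicity. Canine G06 glioma cells, 500/well, 72 hr incubation at 37C with compounds; bortezomib titration served as control.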

[9] = MCF7 Cancer Cell Toxicity qHTS against the NCATS CANVASS Library (AID 1347369); note: series mostly up to about 46 µM
Outline: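 Cytotoxicity is measured by ATP content: MCF7 cells at 500 per well receive an 11-point compound series and, after 72 hr at 37C, are lysed with CellTiterGlo for luminescence.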

[10] = qHTS for ATAD5 Antagonist screened against the NCATS CANVASS Library (AID 1347370);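 note: HEK293T cells carrying an ATAD5 luciferase reporter co-treated with 10 µM 5-fluorouridine; series mostly up to about 46 µM; nearly all actives have a fitted effect of over 65% in size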
Outline: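 HEK293T-ATAD5 luc reporter, 2000 cells/well; 5hr attach; cpd + 10 uM 5-FUrd; 16hr 37C, 5% CO2. Readouts: CellTiter-Fluor fluorescence (1hr), then Amplite luciferase luminescence (30min RT).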

[11] = J3T Cancer Cell Toxicity qHTS against the NCATS CANVASS Library (AID 1347371);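 note: J3T is a canine glioma cancer cell line seeded at 500 cells per well; series mostly up to about 46 µM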
Outline: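 Dog glioma J3T, 500 cells/well; cpd 11-pt qHTS; 72 hr, 37C/5% CO2; CellTiterGlo ATP luminescence readout.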

[12] = target: Nuclear receptor subfamily 1 group I member 3 (Homo sapiens) (UniProt Q14994); assay: qHTS for Constitutive Androstane Receptor (CAR) Antagonist screened against the NCATS CANVASS Library (AID 1347372);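 note: cells stimulated with 50 nM CITCO agonist so inhibition reflects antagonism; series mostly up to about 46 µM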
Nuclear receptor subfamily 1 group I member 3 (Homo sapiens), sequence (Q14994 whole entry, looked up): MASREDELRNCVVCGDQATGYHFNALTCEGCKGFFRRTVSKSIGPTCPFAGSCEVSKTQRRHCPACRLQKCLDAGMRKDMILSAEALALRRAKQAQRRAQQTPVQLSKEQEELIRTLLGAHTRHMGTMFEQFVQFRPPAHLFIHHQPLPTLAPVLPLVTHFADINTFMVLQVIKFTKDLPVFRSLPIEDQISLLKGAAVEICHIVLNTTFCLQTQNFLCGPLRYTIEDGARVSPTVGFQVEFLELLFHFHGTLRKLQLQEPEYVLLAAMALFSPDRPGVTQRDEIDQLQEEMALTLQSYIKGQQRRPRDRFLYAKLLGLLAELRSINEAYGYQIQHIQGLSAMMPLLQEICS
Outline: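 Luminescence readout (ONE-Glo, 30 min RT) of CYP2B6-2.2kb reporter in HepG2-hCAR cells after 24hr, 37C treatment with compound against 50 nM CITCO; CellTiter-Fluor viability read beforehand.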

[13] = target: Nuclear receptor subfamily 1 group I member 3 (Homo sapiens) (UniProt Q14994); assay: qHTS for Constitutive Androstane Receptor (CAR) Agonist screened against the NCATS CANVASS Library (AID 1347373);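 note: every well also contained 1.5 µM PK11195 alongside the test compound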
Outline: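 Luciferase read-out (ONE-Glo, 30 min RT) of CYP2B6-2.2kb promoter activity in double-stable HepG2-hCAR cells after 24hr compound exposure with 1.5uM PK11195 present; viability measured first by CellTiter-Fluor.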

[14] = qHTS for Hypoxia signaling pathway (HIF-1) antagonists against the NCATS CANVASS Library (AID 1347374);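 note: HRE-bla ME-180 cells stimulated with cobalt chloride to stabilize HIF-1alpha; series mostly up to about 38 µM; nearly all actives have a fitted effect of over 60% in size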
Outline: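 Beta-lactamase reporter under HRE control in ME-180 cells; CoCl2 stimulus (60 uM solution as added), compounds 11-pt qHTS, 17 h 37C. CCF4 dye 2 h RT, 460/530 nm emission. CellTiter-Glo viability in same wells.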

[15] = qHTS for Hypoxia signaling pathway (HIF-1) agonists against the NCATS CANVASS Library (AID 1347375)
Outline: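 Read-out: beta-lactamase FRET (CCF4-AM, ex 405, em 460 and 530 nm) after 2 h at room temperature. ME-180 cells stably carrying HRE-bla were treated 17 h at 37C with compounds in an 11-point concentration series.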

[16] = 10-beta competent E. coli microbial cell viability qHTS against the NCATS CANVASS Library (AID 1347376); note: series mostly up to about 46 µM
Outline: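 Luminescence from BacTiter-Glo ATP detection served as the viability read-out; bacteria (0.2 OD) had been incubated overnight at 37C with pin-transferred compounds at 11 concentrations.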

[17] = DH5-alpha competent E. coli microbial cell viability qHTS against the NCATS CANVASS Library (AID 1347377); details: outcome: dose series up to 46.1 µM
Outline: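 Luminescent ATP read-out (BacTiter-Glo, 20 min RT) after overnight 37C culture of DH5-alpha E. coli with compounds; daunomycin control at 0.2 nM–9.2 uM final.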

[18] = qHTS for H2AX Agonists against the NCATS CANVASS Library (AID 1347378);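 note: phospho-H2AX S139 level in CHO-K1 lysates by TR-FRET emission ratio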
Outline: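 Following overnight seeding, CHO-K1 cells are incubated with a concentration series of compound for 3 hr at 37C (final DMSO 0.76%). Cells are then lysed, detection antibodies added, and emission ratio 665/620 nm recorded after 24 hr at room temperature.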

[19] = qHTS for Inflammasome Signaling Inhibitors: IL-1-beta AlphaLISA screen against the NCATS CANVASS Library (AID 1347379); details: outcome: dose series up to 57.5 µM;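 note: human THP-1 cells primed with LPS then triggered with ATP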
Outline: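 THP-1, 1 hr compound pre-incubation, then LPS 250 ng/mL + ATP 1.25 mM (final); 16 hr total with compound; IL-1B AlphaLISA, ex 680/em 615 nm; 11-point qHTS, up to 57.5 uM final.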

[20] = test system: NAD(P)H diaphorase (Clostridium kluyveri); assay: Diaphorse counterscreen qHTS: Assay Interference Panel against the NCATS CANVASS Library (AID 1347362)
Outline: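 Clostridium kluyveri diaphorase in PBS + 0.01% Tween-20 preincubated 15 min with compounds. Resazurin and NADH then added for 5 min at room temperature in the dark; resorufin fluorescence read (ex 525, em 598).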

Measured: outcome

NCCc1c[nH]c2ccc(O)cc12
inactive: [1] | [2] | [3] | [4] | [5] | [6] | [7] | [8] | [9] | [10] | [11] | [12] | [13] | [14] | [15] | [16] | [17] | [18] | [19]

NCCc1c[nH]c2ccccc12
inactive: [1] | [2] | [20] | [3] | [4] | [6] | [7] | [8] | [9] | [10] | [11] | [12] | [13] | [14] | [15] | [16] | [17] | [18] | [19]
